{"source": "PubChem BioAssay (NCATS)", "note": "Inconclusive results are not listed. Where a call stands in place of a potency, no number is given. Activity calls are given as the source filed them. Calls come from the whole dose curve; as a rule, active = well fitted curve in the direction sought with a large enough effect; inconclusive = small, poorly fitted or top-dose-only effect, or another doubt; inactive = no such curve, though single readings can be large; an effect the other way counts as inactive or inconclusive. Potency is the fitted concentration of half-maximal effect.", "data": [{"target": "Rap guanine nucleotide exchange factor 3 (Homo sapiens) (UniProt O95398)", "sequence (O95398 whole entry, looked up)": "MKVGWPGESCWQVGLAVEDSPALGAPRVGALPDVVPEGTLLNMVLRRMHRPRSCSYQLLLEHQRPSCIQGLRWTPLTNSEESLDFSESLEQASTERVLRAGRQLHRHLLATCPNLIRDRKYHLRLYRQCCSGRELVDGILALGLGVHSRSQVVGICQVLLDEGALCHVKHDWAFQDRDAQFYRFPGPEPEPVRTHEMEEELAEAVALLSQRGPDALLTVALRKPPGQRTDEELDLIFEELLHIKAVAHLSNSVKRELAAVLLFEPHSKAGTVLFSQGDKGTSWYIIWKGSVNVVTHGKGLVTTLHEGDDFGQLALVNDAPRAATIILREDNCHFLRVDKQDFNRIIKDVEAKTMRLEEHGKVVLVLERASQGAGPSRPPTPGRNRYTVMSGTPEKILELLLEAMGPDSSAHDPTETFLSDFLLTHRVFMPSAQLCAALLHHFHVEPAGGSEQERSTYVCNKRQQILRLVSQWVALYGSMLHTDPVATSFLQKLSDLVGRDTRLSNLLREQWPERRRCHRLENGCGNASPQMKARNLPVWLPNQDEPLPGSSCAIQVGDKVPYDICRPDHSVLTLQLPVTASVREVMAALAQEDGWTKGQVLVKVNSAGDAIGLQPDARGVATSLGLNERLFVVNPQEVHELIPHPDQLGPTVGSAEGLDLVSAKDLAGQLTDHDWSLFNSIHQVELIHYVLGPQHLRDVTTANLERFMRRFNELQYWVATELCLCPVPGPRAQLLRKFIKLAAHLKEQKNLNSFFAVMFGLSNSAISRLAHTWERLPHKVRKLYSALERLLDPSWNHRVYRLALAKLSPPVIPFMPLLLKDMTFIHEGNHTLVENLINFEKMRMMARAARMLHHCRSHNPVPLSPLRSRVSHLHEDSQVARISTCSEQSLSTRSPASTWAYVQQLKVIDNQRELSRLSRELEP", "assay": "Confirmatory qHTS for antagonist of cAMP-regulated guanine nucleotide exchange factor 3 (EPAC1) (AID 1645880); note: nearly all actives have a fitted effect of over 55% in size", "details": "EPAC1 Rap1B-BODIPY-GDP exchange, fluorescence; activity, negative = inhibition: at 115 µM (top of the series)", "how_it_was_run": "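Nucleotide exchange uses 100 nM EPAC1, 250 nM RAP1B-BODIPY-GDP and 50 uM GDP, with compounds in a concentration-titration series. After 5 min at room temperature, fluorescence (480 nm ex/540 nm em) is read every 5 min for 30 min. Data are normalized to control ATA and DMSO.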", "values": [{"smiles": "COc1ccc2c(c1)CCc1c(C(=O)N(C)c3ccccc3)noc1-2", "Potency": "inactive"}, {"smiles": "CCCCn1nnnc1C(c1cc2ccccc2o1)N1CCN(c2cc(C)nc3ccccc23)CC1", "note": "(configuration not stated)", "Potency": "inactive"}, {"smiles": "CCN(CC)c1ccc(/C=c2\\sc3nc4ccccc4n3c2=O)c(O)c1", "Potency": "inactive"}, {"smiles": "COc1ccc(Cl)cc1NC(=O)CN(C)Cc1ccc(OC)c(OC)c1", "Potency": "inactive"}, {"smiles": "COC(=O)c1ccc2nc(-c3ccc(F)cc3)c(Cc3ccsc3)n2c1", "Potency": "inactive"}, {"smiles": "CN(Cc1ccccc1)c1nc(-c2ccc(F)cc2)cc(C(F)(F)F)n1", "Potency": "inactive"}, {"smiles": "Cc1oc2cc(Br)c(O)c(Br)c2c1-c1ccccc1", "Potency": "inactive"}, {"smiles": "COc1c(Cl)cc(Cl)cc1CNc1ccc(S(N)(=O)=O)cc1", "Potency": "inactive"}, {"smiles": "O=C(COc1ccc(Br)cc1Cl)c1ccc[nH]1", "Potency": "inactive"}, {"smiles": "O=c1ccc(NS(=O)(=O)c2ccc(Cl)cc2)cn1Cc1ccc(Cl)c(Cl)c1", "Potency": "75.7 µM (active)"}, {"smiles": "O=C(O)c1ccccc1-c1ccc(/C=C/c2cc(C(F)(F)F)[nH]c(=O)n2)o1", "Potency": "inactive"}, {"smiles": "COc1ccc2ccccc2c1C(O)c1nccn1C", "note": "(configuration not stated)", "Potency": "inactive"}, {"smiles": "COc1ccc(Cn2c(=O)cc(C)[nH]c2=S)cc1", "Potency": "inactive"}, {"smiles": "Cc1cc(C)c2c(CN3CCCCC3C)cc(=O)oc2c1", "note": "(configuration not stated)", "Potency": "inactive"}, {"smiles": "COCCN(CCOC)Cc1cc(=O)oc2cc(OC)c(Cl)cc12", "Potency": "inactive"}, {"smiles": "CC1CCCN(C2(O)C(=O)Nc3c(C(F)(F)F)cccc32)C1", "note": "(configuration not stated)", "Potency": "inactive"}, {"smiles": "Cc1cc2ccccn2c1C(=O)c1ccc(F)cc1", "Potency": "inactive"}, {"smiles": "O=C(O)CCNC(=O)c1ccc(NC(=O)C(c2ccccc2)c2ccccc2)cc1", "Potency": "inactive"}, {"smiles": "C=C(C)Cn1c(C)cc(C)c(S(=O)(=O)c2ccccc2C)c1=O", "Potency": "inactive"}, {"smiles": "CCC(=O)N1CCc2cc(CNC(=O)c3ccccc3C)ccc21", "Potency": "inactive"}, {"smiles": "COc1ccc(Nc2cccc3ccccc23)cc1", "Potency": "inactive"}, {"smiles": "COc1ccc2[nH]cc(CCNc3ncncc3-c3ccccc3Cl)c2c1", "Potency": "inactive"}, {"smiles": "Cc1cc(C)c(S(=O)(=O)N(C)c2ccccc2)c(C)c1", "Potency": "inactive"}, {"smiles": "O=C1OC(c2ccccc2)(c2ccccc2)c2ccsc21", "Potency": "inactive"}, {"smiles": "O=C1CSC(=Nc2ccccc2)N1Cc1ccccc1", "Potency": "inactive"}, {"smiles": "CCc1ccc[n+](-c2[nH]c(=O)sc2/C=N/NC([S-])=Nc2ccccc2)c1", "Potency": "inactive"}, {"smiles": "COc1cc(NC(C)=O)ccc1-c1cc2ccccc2oc1=O", "Potency": "inactive"}]}, {"target": "Rap guanine nucleotide exchange factor 3 (Homo sapiens) (UniProt O95398)", "assay": "Confirmatory qHTS for agonist of cAMP-regulated guanine nucleotide exchange factor 3 (EPAC1) (AID 1645881); note: nearly all actives have a fitted effect of over 75% in size", "details": "EPAC1 Rap1B BODIPY-GDP exchange fluorescence; series mostly up to 154 µM", "values": [{"smiles": "COc1ccccc1NC(=O)Cc1ccc(-c2ccccc2)cc1", "Potency": "inactive"}, {"smiles": "CCCc1nn2c(=O)cc(COC(=O)c3ccc(NC(=O)COc4ccccc4F)cc3)nc2s1", "Potency": "inactive"}, {"smiles": "CCCCn1nnnc1C(c1cc2ccccc2o1)N1CCCC1", "note": "(configuration not stated)", "Potency": "inactive"}, {"smiles": "Cc1ccn2c(-c3csc(NCc4ccccc4)n3)c(C)nc2c1", "Potency": "inactive"}, {"smiles": "CC(=O)N1N=C2c3ccccc3CCC2C1c1cccs1", "note": "(configuration not stated)", "Potency": "inactive"}, {"smiles": "Nc1cccc2c(O)cc(S(=O)(=O)O)cc12", "Potency": "50.1 µM (active)"}, {"smiles": "Cc1ccc(N2CC(NC(=O)C(=O)c3c[nH]c4ccccc34)CC2=O)cc1C", "note": "(configuration not stated)", "Potency": "inactive"}, {"smiles": "COc1ccc(NC(=O)CSc2ccccc2)cc1S(=O)(=O)N1CCCCC1", "Potency": "inactive"}, {"smiles": "O=C(c1ccccc1F)n1c2c(c3ccccc31)CCCC2", "Potency": "inactive"}, {"smiles": "Cn1ccc2c(N3CCCCCCC3)cc3c(c21)C1CCC3O1", "note": "(configuration not stated)", "Potency": "inactive"}, {"smiles": "CCOc1nc(-c2ccccc2Cl)nc2ccccc12", "Potency": "inactive"}, {"smiles": "CCOc1ccc(S(=O)(=O)N2CCCCC2)c(C)c1C", "Potency": "inactive"}, {"smiles": "CCn1cc(C=C2C(=O)c3ccccc3C2=O)c2ccccc21", "Potency": "inactive"}, {"smiles": "COc1ccc2c(c1)CCc1c(C(=O)N(C)c3ccccc3)noc1-2", "Potency": "inactive"}, {"smiles": "CCCCn1nnnc1C(c1cc2ccccc2o1)N1CCN(c2cc(C)nc3ccccc23)CC1", "note": "(configuration not stated)", "Potency": "inactive"}, {"smiles": "CCN(CC)c1ccc(/C=c2\\sc3nc4ccccc4n3c2=O)c(O)c1", "Potency": "inactive"}, {"smiles": "COc1ccc(Cl)cc1NC(=O)CN(C)Cc1ccc(OC)c(OC)c1", "Potency": "inactive"}, {"smiles": "COC(=O)c1ccc2nc(-c3ccc(F)cc3)c(Cc3ccsc3)n2c1", "Potency": "inactive"}, {"smiles": "CN(Cc1ccccc1)c1nc(-c2ccc(F)cc2)cc(C(F)(F)F)n1", "Potency": "inactive"}, {"smiles": "Cc1oc2cc(Br)c(O)c(Br)c2c1-c1ccccc1", "Potency": "inactive"}, {"smiles": "COc1c(Cl)cc(Cl)cc1CNc1ccc(S(N)(=O)=O)cc1", "Potency": "inactive"}, {"smiles": "O=C(COc1ccc(Br)cc1Cl)c1ccc[nH]1", "Potency": "inactive"}, {"smiles": "O=c1ccc(NS(=O)(=O)c2ccc(Cl)cc2)cn1Cc1ccc(Cl)c(Cl)c1", "Potency": "inactive"}, {"smiles": "O=C(O)c1ccccc1-c1ccc(/C=C/c2cc(C(F)(F)F)[nH]c(=O)n2)o1", "Potency": "89.1 µM (active)"}, {"smiles": "COc1ccc2ccccc2c1C(O)c1nccn1C", "note": "(configuration not stated)", "Potency": "inactive"}, {"smiles": "COc1ccc(Cn2c(=O)cc(C)[nH]c2=S)cc1", "Potency": "inactive"}, {"smiles": "Cc1cc(C)c2c(CN3CCCCC3C)cc(=O)oc2c1", "note": "(configuration not stated)", "Potency": "inactive"}, {"smiles": "COCCN(CCOC)Cc1cc(=O)oc2cc(OC)c(Cl)cc12", "Potency": "inactive"}, {"smiles": "CC1CCCN(C2(O)C(=O)Nc3c(C(F)(F)F)cccc32)C1", "note": "(configuration not stated)", "Potency": "inactive"}, {"smiles": "Cc1cc2ccccn2c1C(=O)c1ccc(F)cc1", "Potency": "inactive"}, {"smiles": "O=C(O)CCNC(=O)c1ccc(NC(=O)C(c2ccccc2)c2ccccc2)cc1", "Potency": "inactive"}, {"smiles": "C=C(C)Cn1c(C)cc(C)c(S(=O)(=O)c2ccccc2C)c1=O", "Potency": "inactive"}, {"smiles": "CCC(=O)N1CCc2cc(CNC(=O)c3ccccc3C)ccc21", "Potency": "inactive"}, {"smiles": "COc1ccc(Nc2cccc3ccccc23)cc1", "Potency": "inactive"}, {"smiles": "COc1ccc2[nH]cc(CCNc3ncncc3-c3ccccc3Cl)c2c1", "Potency": "inactive"}, {"smiles": "Cc1cc(C)c(S(=O)(=O)N(C)c2ccccc2)c(C)c1", "Potency": "inactive"}, {"smiles": "O=C1OC(c2ccccc2)(c2ccccc2)c2ccsc21", "Potency": "inactive"}, {"smiles": "O=C1CSC(=Nc2ccccc2)N1Cc1ccccc1", "Potency": "inactive"}, {"smiles": "CCc1ccc[n+](-c2[nH]c(=O)sc2/C=N/NC([S-])=Nc2ccccc2)c1", "Potency": "inactive"}, {"smiles": "COc1cc(NC(C)=O)ccc1-c1cc2ccccc2oc1=O", "Potency": "inactive"}]}]}
